Measurements from PubChem BioAssay.
Inconclusive results are not listed. Activity calls are given as the source filed them.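 Rule for the calls, unless noted: active = GFP signal, as percent of the solvent control, above the screen mean plus 3 SD, about 149; inconclusive = no reading because the compound's own fluorescence upset strain identification; inactive = the rest.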

Assay: TOR pathway LAP4-GFP level changes – S. cerevisiae, multiplex flow cytometry, primary screen (AID 1873)
Settings: S. cerevisiae LAP4-GFP expression, 3 h, at 10 µM, active compounds read high

GFP response vs DMSO, inactive:
C[C@]12CC[C@@H]3c4ccc(OS(=O)(=O)O)cc4CC[C@H]3[C@@H]1CCC2=O 79.2%
O=C1C2C3C=CC(C4CC34)C2C(=O)N1/N=C/c1ccc(-c2ccc([N+](=O)[O-])cc2)o1 (stereo not given) 85.4%
Cc1oc2ccc(OC(=O)c3cccs3)cc2c1C(=O)OC(C)C 115%
COc1ccc(CCN(C)CC(=O)Nc2cc(C)nc3ccccc23)cc1OC 94%
C[C@]12C=CC(=O)C=C1CCC1C3CC[C@](O)(C(=O)CO)[C@@]3(C)CC3OC312 (stereo not given in full) 85.4%
c1ccc2c(c1)CCCC2C1=NCCN1 (stereo not given) 108%
C=CCc1cc(Cl)ccc1OCCOCCN(C)C 75.2%
COc1cc2c(cc1OC)C(Cc1ccc(O)cc1)N(C)CC2 (stereo not given) 80.9%
CCOc1ccc(C(=O)Nc2ccc(N3CCN(C(C)=O)CC3)cc2)cc1[N+](=O)[O-] 78.7%
OCCN(CCO)c1ccc2ccccc2c1 96.5%
COc1ccc(CN(C)CCc2ccccn2)cc1OC 74.3%
CC(=O)OCC1OC(n2ccc(=O)[nH]c2=O)C(O)C1O (stereo not given) 102%
CC(=O)N1N=C(c2cccs2)CC1c1ccc(C)o1 (stereo not given) 78.7%
Cc1cc(C)c2c(CCl)cc(=O)oc2c1 127%
NC12CC3CC(CC(C3)C1)C2 78.7%
CC12CCC(C(=O)N3CCCCC3)([C@H](Br)C1=O)C2(C)C (stereo not given in full) 78.7%
CC(NCCC(c1ccccc1)c1ccccc1)c1ccccc1 (stereo not given) 68.8%
O=P(O)(O)CP(=O)(O)O 123%
Cc1cc(C(C)(C)C)cc(C)c1CC1=NCCN1 77.6%
O=C1NC2(Nc3ccccc31)C(=O)Nc1ccc(Br)cc12 (stereo not given) 85.8%
Cc1cc(-c2ccccc2)nnc1NCCN1CCOCC1 74.3%
Cc1ccccc1OCC(O)CN1CCN(C)CC1 (stereo not given) 75.9%
COc1cc(/C=C/C(=O)N2CCCC2)cc(OC)c1OC 76.9%
CNCCCN1c2ccccc2CCc2ccccc21 78.7%
Nc1c2c(nc3ccccc13)CCCC2 69.9%
COc1ccc(C2C3C(C)=NN=C3CC(C)(O)C2C(C)=O)cc1 (stereo not given) 94%
O=c1c2ccccc2nnn1Cc1cccc2ccccc12 78.7%
CC1(C)CC(=O)C(C(=O)CCCCC(=O)C2C(=O)CC(C)(C)CC2=O)C(=O)C1 91.3%
COC(=O)c1ccc(CC(=O)c2ccc(O)cc2O)o1 79.8%
O=C(CCCCCCCC(=O)c1ccccc1)c1ccccc1 105%
CC(=O)OC[C@H]1O[C@@H](n2ncc(=O)[nH]c2=O)[C@H](OC(C)=O)[C@@H]1OC(C)=O 78.1%
CC1CNCCN1S(=O)(=O)c1cccc2cnccc12 (stereo not given) 111%
COc1cc(C2C(C(=O)c3ccc(C)o3)=C(O)C(=O)N2Cc2cccnc2)ccc1O (stereo not given) 81.4%
Cc1ccccc1NC(=O)C1c2ccccc2Oc2ccccc21 77.6%
COc1ccc(-c2coc3cc(O)cc(O)c3c2=O)cc1 72.6%
Nc1cccc(C(=O)O)c1 79.2%
CCN1CCN(C(=O)N[C@@H](C(=O)N[C@@H]2C(=O)N3[C@@H]2SC(C)(C)[C@@H]3C(=O)O)c2ccccc2)C(=O)C1=O 74.3%
COCCc1ccc(OCC(O)CNC(C)C)cc1 (stereo not given) 87.4%

Assay: yeast AGP1-GFP level changes, GLN3 branch – cell-based, multiplex flow cytometry, S. cerevisiae, primary screen (AID 1887;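 active = GFP signal above the screen-wide mean plus 3 SD, that is over about 124.5% of the solvent control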;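 note: AGP1-GFP fusion strain of S. cerevisiae within a five-strain barcoded multiplex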)
Settings: 3 h, at 10 µM, active compounds read high

GFP response, % of DMSO, inactive:
O=C1C2C3C=CC(C4CC34)C2C(=O)N1/N=C/c1ccc(-c2ccc([N+](=O)[O-])cc2)o1 (stereo not given) 87.7%
Cc1oc2ccc(OC(=O)c3cccs3)cc2c1C(=O)OC(C)C 94.9%
COc1ccc(CCN(C)CC(=O)Nc2cc(C)nc3ccccc23)cc1OC 94.9%
C[C@]12C=CC(=O)C=C1CCC1C3CC[C@](O)(C(=O)CO)[C@@]3(C)CC3OC312 (stereo not given in full) 101%
c1ccc2c(c1)CCCC2C1=NCCN1 (stereo not given) 110%
C=CCc1cc(Cl)ccc1OCCOCCN(C)C 88.5%
OCCN(CCO)c1ccc2ccccc2c1 98.9%
COc1ccc(CN(C)CCc2ccccn2)cc1OC 90.6%
CC(=O)OCC1OC(n2ccc(=O)[nH]c2=O)C(O)C1O (stereo not given) 101%
Cc1cc(C)c2c(CCl)cc(=O)oc2c1 115%
O=P(O)(O)CP(=O)(O)O 122%
CC1CCCc2sc3ncn(N)c(=N)c3c21 (stereo not given) 87.1%
COc1cc(/C=C/C(=O)N2CCCC2)cc(OC)c1OC 100%
COc1ccc(C2C3C(C)=NN=C3CC(C)(O)C2C(C)=O)cc1 (stereo not given) 96.9%
O=C(CCCCCCCC(=O)c1ccccc1)c1ccccc1 96.9%
CC1CNCCN1S(=O)(=O)c1cccc2cnccc12 (stereo not given) 91.3%
COCCc1ccc(OCC(O)CNC(C)C)cc1 (stereo not given) 97.6%
